In PubChem BioAssay (NCATS):
Inconclusive results are not listed. Active and inactive are the calls of the source. Calls follow the shape of the dose curve; as a rule, active = well fitted curve in the direction sought with a large enough effect; inconclusive = small, poorly fitted or top-dose-only effect, or another doubt; inactive = no such curve, though single readings can be large; an effect the other way counts as inactive or inconclusive.

Key:
[1] = target: Calcium and integrin-binding protein 1 (Homo sapiens) (UniProt Q99828); experiment: Primary qHTS for Identification of Calcium Integrin Binding Protein 1 (CIB1) Competitor (AID 1508620); conditions: CIB1-GST / FITC-alphaIIb peptide fluorescence polarization; series mostly up to 57.7 µM;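 also: GST tagged CIB1 binding a fluorescein labelled alphaIIb integrin peptide tracer; top concentration of the series differs between compounds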
How it was run: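 CIB1-GST (1 uM final) and compound incubated 15 min at room temperature before adding FITC-alphaIIb peptide tracer (100 nM final). Competition for binding read by fluorescence polarization (ex 480, em 540) after another 15 min at room temperature.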

[2] = Primary qHTS for inhibitors of nuclear receptor binding SET domain protein 2 (NSD2) in an isogenic RCH-ACV NSD2 p.E1099K mutant (9B) (AID 1645876); conditions: RCH-ACV NSD2 E1099K (9B) viability, CellTiter-Glo, 72 h; series mostly up to 44.9 µM; also: nearly all actives have a fitted effect of over 70% in size
[3] = Primary qHTS for inhibitors of nuclear receptor binding SET domain protein 2 (NSD2) in an RCH-ACV wild type WT cells (2C) (AID 1645877); conditions: RCH-ACV (leukaemia line) NSD2 WT (2C) viability, CellTiter-Glo, 72 h; series mostly up to 44.9 µM; also: nearly all actives have a fitted effect of over 70% in size
% is scaled to controls: 0 for no effect and ±100 for the full control effect.

Calcium and integrin-binding protein 1 (Homo sapiens), sequence (Q99828 whole entry, looked up): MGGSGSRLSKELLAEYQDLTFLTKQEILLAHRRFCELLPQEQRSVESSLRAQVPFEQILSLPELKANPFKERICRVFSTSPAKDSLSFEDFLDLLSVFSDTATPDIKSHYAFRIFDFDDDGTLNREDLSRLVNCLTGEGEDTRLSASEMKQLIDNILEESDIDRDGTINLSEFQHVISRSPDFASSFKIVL

C=C[C@H]1[C@H](O[C@@H]2O[C@H](CO)[C@@H](O)[C@H](O)[C@H]2O)OC=C(C(=O)OC)[C@H]1CC=O
inactive: Potency [1] | Potency [2] | Potency [3]

C/C(=C\CCC(C)(C)O)CCO[C@@H]1O[C@H](CO[C@@H]2O[C@@H](C)[C@H](O)[C@@H](O)[C@H]2O)[C@@H](O)[C@H](O)[C@H]1O
inactive: Potency [1] | Potency [2] | Potency [3]

CC1CCC2C(C(=O)O)=CC3(O)CC(C)(C)CC123 (stereo not drawn)
inactive: Potency [1] | Potency [2] | Potency [3]

C=C1[C@H](OC(C)=O)[C@H]2[C@@H](OC(C)=O)C(C)C[C@]2(OC(C)=O)C(=O)[C@H](C)/C=C/C(C)(C)C(=O)[C@H](OC(=O)C(C)C)[C@H]1OC(C)=O (stereo partly drawn)
inactive: Potency [1] | Potency [2] | Potency [3]

COC1OC(=O)C2=C1C1(C)CCCC(C)(C)C1CC2O (stereo not drawn)
inactive: Potency [1] | Potency [2] | Potency [3]

CC1=CCC[C@@H]2[C@@](C)(CCc3ccoc3)[C@H](C(=O)O)CC[C@@]12C
inactive: Potency [1] | Potency [2] | Potency [3]

C[C@]12CCC[C@](C)(C(=O)O)C1[C@@H](O)[C@@H](O)C13CC(CCC12)C(CO)(O[C@@H]1O[C@H](CO)[C@@H](O)[C@H](O)[C@H]1O)C3 (stereo partly drawn)
inactive: Potency [1] | Potency [2] | Potency [3]

COC(=O)C1=COC(O[C@@H]2O[C@H](CO)[C@@H](O)[C@H](O)[C@H]2O)/C(=C\COC(=O)/C=C/c2ccccc2)C1CC(=O)OCCc1ccc(O)cc1 (stereo partly drawn)
inactive: Potency [1] | Potency [2] | Potency [3]

COC(=O)c1cc(OC)cc(OC)c1C(=O)c1c(OC)cc2c(c1O)C1CCC(O)C(C)(O2)O1 (stereo not drawn)
inactive: Potency [1] | Potency [2] | Potency [3]

C=C1C2CCC3CC2(CC(O)C2(O)C1CC(OC1OC(CO)C(O)C(O)C1O)C2(C)C)CC3(C)O (stereo not drawn)
inactive: Potency [1] | Potency [2] | Potency [3]

O=C(O)c1ccnc(-c2cc(C(=O)NCCc3ccccc3)ccn2)c1
inactive: Potency [1] | Potency [2] | Potency [3]

C=C1[C@@H]2CC[C@@]3(C)[C@H](c4ccoc4)OC(=O)C[C@]13O[C@H]1CC(=O)C(C)(C)[C@H](C(O)C(=O)OC)[C@]12C (stereo partly drawn)
inactive: Potency [1] | Potency [2] | Potency [3]

O=C(OCC(O)CO[C@@H]1O[C@H](C(=O)O)[C@@H](O)[C@H](O)[C@H]1O)c1ccccc1 (stereo partly drawn)
inactive: Potency [1] | Potency [2] | Potency [3]

C[C@@H]1O[C@@H](O[C@H]2[C@@H]3C=CO[C@@H](O[C@@H]4O[C@H](CO)[C@@H](O)[C@H](O)[C@H]4O)[C@@H]3[C@@]3(CO)O[C@@H]23)[C@H](O)[C@H](O)[C@H]1OC(=O)/C=C/c1ccc(O)cc1
inactive: Potency [1] | Potency [2] | Potency [3]

COC(=O)C1=CO[C@@H](O[C@@H]2O[C@H](CO)[C@@H](O)[C@H](O)[C@H]2O)[C@@H]2[C@@H](C(=O)O)CC[C@H]12
inactive: Potency [1] | Potency [2] | Potency [3]

N#CC1C(=O)N=C(c2cc(Cl)ccc2O)C=C1c1cc(OCc2ccccc2)cc(OCc2ccccc2)c1 (stereo not drawn)
inactive: Potency [1] | Potency [2] | Potency [3]

CC(=O)O[C@H]1[C@H](OC(=O)C(C)C)[C@]2(C)OC3(CC[C@]2(C)[C@H]2CCC[C@]4(CO4)[C@]12C)COC(=O)C3 (stereo partly drawn)
inactive: Potency [1] | Potency [2] | Potency [3]

C[C@@H]1O[C@@H](O[C@H]2[C@H](O)[C@@H](O)[C@H](OC[C@H]3O[C@@H](OC(=O)[C@]45CCC(C)(C)C[C@H]4C4=CCC6[C@@]7(C)C[C@@H](O)[C@H](O)[C@@](C)(CO)C7[C@H](O)C[C@@]6(C)[C@]4(C)CC5)[C@H](O)[C@@H](O)[C@@H]3O)O[C@@H]2CO)[C@H](O)[C@H](O)[C@H]1O (stereo partly drawn)
inactive: Potency [1] | outcome [2] inactive [at 9.23 µM] | activity change, negative = cell killing [3] 0.947% [at 9.23 µM]

CC/C=C\C(O)C(O)C1=C(C)C(=O)C2(O1)C(=O)NC(OC)(C(=O)c1ccccc1)C2O (stereo not drawn)
inactive: Potency [1] | Potency [2] | Potency [3]

CC1=C2CC(C)(C)CC2C(O)C2=C(C1)C(=O)OC2O (stereo not drawn)
inactive: Potency [1] | Potency [2] | Potency [3]

Cc1occc(=O)c1O[C@@H]1O[C@H](CO[C@@H]2OC[C@](O)(CO)[C@H]2O)[C@@H](O)[C@H](O)[C@H]1O
inactive: Potency [1] | Potency [2] | Potency [3]

O=C(O)CC/C=C\C[C@H]1CO[C@@H](c2ccccc2Cl)O[C@H]1c1ccccc1O
inactive: Potency [1] | Potency [2] | Potency [3]

CC(O)C(O)/C=C/C=C/C(=O)O[C@@H]1C=C(C(=O)O)[C@](O)(CO)[C@@]2(C)CCCC(C)(C)[C@H]12 (stereo partly drawn)
inactive: Potency [1] | Potency [2] | Potency [3]

CC1=C(C)C(=O)OC(C(C)C2C(O)CC3C4C5OC5C5(O)CC(OC6OC(CO)C(OC7OC(C)C(O)C(O)C7O)C(O)C6O)CC(O)C5(C)C4CCC32C)C1 (stereo not drawn)
inactive: Potency [1] | Potency [2] | Potency [3]

C=CC(C)(CCC=C(C)C)O[C@@H]1O[C@H](CO)[C@@H](O)[C@H](O)[C@H]1O (stereo partly drawn)
inactive: Potency [1] | Potency [2] | Potency [3]

Cc1occc(=O)c1O[C@@H]1O[C@H](COC(=O)CC(C)(O)CC(=O)O)[C@@H](O)[C@H](O)[C@H]1O (stereo partly drawn)
inactive: Potency [1] | Potency [2] | Potency [3]

CCc1cc(CC[C@]2(C3CCCC3)CC(O)=C(Cc3nc4nc(C)cc(C)n4n3)C(=O)O2)cc(CC)n1
inactive: Potency [1] | Potency [2] | Potency [3]

O=C(C[C@@H]1C(C(=O)O)=CO[C@@H](O[C@@H]2O[C@H](CO)[C@@H](O)[C@H](O)[C@H]2O)/C1=C\CO)OCCc1ccc(O)c(O)c1
inactive: Potency [1] | Potency [2] | Potency [3]

CC(O)C1NC(=O)C2CCCN2C1=O (stereo not drawn)
inactive: Potency [1] | Potency [2] | Potency [3]

COc1cc(C[C@@]2(O)CO[C@@H](c3ccc(O[C@@H]4O[C@H](CO)[C@@H](O)[C@H](O)[C@H]4O)c(OC)c3)[C@H]2CO)ccc1O
inactive: Potency [1] | Potency [2] | Potency [3]

C/C=C/C(=O)OC1/C=C/C(O)C(OC(C)=O)CCC(=O)OC1C (stereo not drawn)
inactive: Potency [1] | Potency [2] | Potency [3]

COC(=O)C1=COC(O[C@@H]2O[C@H](COC(=O)/C=C/c3ccc(O)cc3)[C@@H](O)[C@H](O)[C@H]2O)C2C(CO)=CCC12 (stereo partly drawn)
inactive: Potency [1] | Potency [2] | Potency [3]

C=C1CCC2(OC1)OC1CC3C4CC=C5CC(O)CC(O[C@@H]6OC[C@H](OC(=O)C(O)C(C)CC)[C@H](O)[C@H]6O[C@@H]6O[C@@H](C)[C@H](O)[C@@H](O)[C@H]6O)C5(C)C4CCC3(C)C1C2C (stereo partly drawn)
inactive: Potency [1] | activity change, negative = viability loss [2] -3.21% [at 9.23 µM] | activity change, negative = cell killing [3] -9.66% [at 9.23 µM]

C=C(COC(=O)CC(C)C)C1Cc2cc(C(C)=O)ccc2O1 (stereo not drawn)
inactive: Potency [1] | Potency [2] | Potency [3]

C/C=C1/[C@H](O[C@@H]2O[C@H](CO)[C@@H](O)[C@H](O)[C@H]2O)OC=C(C(=O)OC)[C@H]1CC(=O)OCCc1ccc(O)c(O)c1
inactive: Potency [1] | Potency [2] | Potency [3]

CC1CCC2(NC1)OC1C(O)C3C4CCC5CC(O[C@@H]6O[C@H](CO)[C@@H](O)[C@H](O)[C@H]6O[C@@H]6O[C@@H](C)[C@H](O)[C@@H](O)[C@H]6O)CCC5(C)C4CCC3(C)C1C2C (stereo partly drawn)
inactive: Potency [1] | Potency [2] | Potency [3]

O=C(/C=C/c1ccc(O)c(O)c1)OC[C@H]1O[C@@H](OC2CCCCC2O)[C@H](O)[C@@H](O)[C@@H]1O (stereo partly drawn)
inactive: Potency [1] | Potency [2] | Potency [3]

CC(C)=CCC[C@@](C)(O)[C@H]1CC[C@]2(C)[C@@H]1[C@H](O)CC1[C@@]3(C)CC[C@H](O[C@@H]4O[C@H](CO)[C@@H](O)[C@H](O)[C@H]4O[C@@H]4O[C@H](CO)[C@@H](O)[C@H](O)[C@H]4O)C(C)(C)[C@@H]3CC[C@]12C (stereo partly drawn)
inactive: Potency [1] | Potency [2] | Potency [3]

O=C(/C=C/c1ccc(O)cc1)OC[C@H]1O[C@@H](O/C(=C\c2ccccc2)C(=O)O)[C@H](O)[C@@H](O)[C@@H]1O
inactive: Potency [1] | Potency [2] | Potency [3]

O=C(/C=C/c1ccc(O)cc1)O[C@@H]1C[C@@](O)(C(=O)O)C[C@@H](O)[C@@H]1O
inactive: Potency [1] | Potency [2] | Potency [3]

CC(NC(=O)c1ccccc1N)C(=O)O (stereo not drawn)
inactive: Potency [1] | Potency [2] | Potency [3]

C[C@H]1[C@H](C)CC[C@]2(C(=O)OC3OC(CO)C(O)C(O)C3O)CC[C@]3(C(=O)O)C(=CCC4[C@@]5(C)CC[C@H](O[C@@H]6O[C@@H](C)[C@H](OC7OC(CO)C(O)C(O)C7O)[C@@H](O)[C@H]6O)C(C)(C)C5CC[C@]43C)[C@H]12 (stereo partly drawn)
inactive: Potency [1] | activity change, negative = viability loss [2] -7.55% [at 9.23 µM] | activity change, negative = cell killing [3] -2.86% [at 9.23 µM]

CC(C)c1ccc2c(c1)[C@H](O)CC1[C@@](C)(C(=O)O)CCC[C@]21C (stereo partly drawn)
inactive: Potency [1] | Potency [2] | Potency [3]

Nc1ccc(-n2nc(C(F)(F)F)cc2C(F)(F)F)cc1
inactive: Potency [1] | Potency [2] | Potency [3]

CCC(C)C(C(=O)O)N1Cc2c(OCC=C(C)C)c(C)c(OC)c(C(=O)O)c2C1=O (stereo not drawn)
inactive: Potency [1] | Potency [2] | Potency [3]

CC(=O)OC1CC2(C)C(CCC(C)C23Cc2c(O)cc4c(c2O3)CNC4=O)C(C)(C)C1O (stereo not drawn)
inactive: Potency [1] | Potency [2] | Potency [3]

C[C@@H]1CC[C@]2(C(=O)O)CC[C@]3(C)C(=CCC4[C@@]5(C)C[C@@H](O)[C@H](O)[C@@](C)(CO)C5CC[C@]43C)C2[C@H]1C (stereo partly drawn)
inactive: Potency [1] | Potency [2] | Potency [3]

CC(=O)/C=C/[C@H]1[C@](C)(O)[C@@H](O)[C@H](O)C2C(C)(C)CCC[C@@]21C (stereo partly drawn)
inactive: Potency [1] | Potency [2] | Potency [3]

Cc1cc(O[C@@H]2O[C@H](COC(=O)CC(=O)O)[C@@H](O)[C@H](O)[C@H]2O)c(C(C)C)cc1O
inactive: Potency [1] | Potency [2] | Potency [3]

COc1cc(/C=C/C(=O)O[C@@H]2O[C@H](CO)[C@@H](O)[C@H](O)[C@H]2O)ccc1O
inactive: Potency [1] | Potency [2] | Potency [3]

COc1ccc(CCC(=O)O)c(O[C@@H]2O[C@H](CO)[C@@H](O)[C@H](O)[C@H]2O)c1
inactive: Potency [1] | Potency [2] | Potency [3]
